From ChEMBL document CHEMBL1961873, “Compounds: GSK PKIS; Assays: Nanosyn kinase panel” (2012)

Tests used:
[1] = target: Mast/stem cell growth factor receptor Kit (Homo sapiens) (UniProt P10721); settings: at 1 µM
[2] = tested on: Mast/stem cell growth factor receptor Kit (Homo sapiens), P10721 [D816V]; settings: at 0.1 µM
[3] = tested on: Mast/stem cell growth factor receptor Kit (Homo sapiens), P10721 [D816V]; settings: at 1 µM
[4] = tested on: Mast/stem cell growth factor receptor Kit (Homo sapiens), P10721 [T670I]; settings: at 0.1 µM
Mast/stem cell growth factor receptor Kit (Homo sapiens), P10721 [T670I], sequence (P10721 whole entry T670I): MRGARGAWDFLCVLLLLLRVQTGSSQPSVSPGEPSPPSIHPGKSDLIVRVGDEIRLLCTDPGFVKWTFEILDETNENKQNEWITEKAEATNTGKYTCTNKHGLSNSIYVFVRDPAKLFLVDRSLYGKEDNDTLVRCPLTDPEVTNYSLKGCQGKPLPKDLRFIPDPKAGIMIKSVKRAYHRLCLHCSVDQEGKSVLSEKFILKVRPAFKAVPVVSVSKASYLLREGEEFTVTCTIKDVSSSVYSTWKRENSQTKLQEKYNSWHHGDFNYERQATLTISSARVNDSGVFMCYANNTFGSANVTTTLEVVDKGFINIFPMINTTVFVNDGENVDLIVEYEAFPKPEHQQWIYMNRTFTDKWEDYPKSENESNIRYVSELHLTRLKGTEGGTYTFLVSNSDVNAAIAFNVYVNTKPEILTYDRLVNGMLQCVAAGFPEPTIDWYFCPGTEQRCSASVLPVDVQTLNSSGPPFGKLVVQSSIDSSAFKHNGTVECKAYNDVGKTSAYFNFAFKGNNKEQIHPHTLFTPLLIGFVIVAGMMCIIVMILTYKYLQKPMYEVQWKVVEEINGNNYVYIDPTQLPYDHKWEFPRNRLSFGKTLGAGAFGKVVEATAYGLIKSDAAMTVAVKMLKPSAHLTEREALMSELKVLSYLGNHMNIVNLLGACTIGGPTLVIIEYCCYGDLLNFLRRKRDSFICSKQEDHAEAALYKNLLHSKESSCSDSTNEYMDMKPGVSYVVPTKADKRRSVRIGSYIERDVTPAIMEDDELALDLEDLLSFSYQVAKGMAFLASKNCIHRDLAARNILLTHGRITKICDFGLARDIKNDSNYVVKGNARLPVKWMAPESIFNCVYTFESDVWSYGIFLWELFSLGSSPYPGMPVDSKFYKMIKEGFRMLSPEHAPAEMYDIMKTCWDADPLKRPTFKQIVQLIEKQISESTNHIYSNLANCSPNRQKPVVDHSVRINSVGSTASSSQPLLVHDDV

[5] = tested on: Mast/stem cell growth factor receptor Kit (Homo sapiens), P10721 [T670I]; settings: at 1 µM
[6] = tested on: Mast/stem cell growth factor receptor Kit (Homo sapiens), P10721 [V560G]; settings: at 0.1 µM
Mast/stem cell growth factor receptor Kit (Homo sapiens), P10721 [V560G], sequence (P10721 whole entry V560G): as the sequence (P10721 whole entry T670I) above, with V560G, I670T counted along it

[7] = tested on: Mast/stem cell growth factor receptor Kit (Homo sapiens), P10721 [V560G]; settings: at 1 µM
[8] = target: Tyrosine-protein kinase Lck (Homo sapiens) (UniProt P06239); settings: at 0.1 µM
Tyrosine-protein kinase Lck (Homo sapiens), sequence (P06239 2-509 limits assumed): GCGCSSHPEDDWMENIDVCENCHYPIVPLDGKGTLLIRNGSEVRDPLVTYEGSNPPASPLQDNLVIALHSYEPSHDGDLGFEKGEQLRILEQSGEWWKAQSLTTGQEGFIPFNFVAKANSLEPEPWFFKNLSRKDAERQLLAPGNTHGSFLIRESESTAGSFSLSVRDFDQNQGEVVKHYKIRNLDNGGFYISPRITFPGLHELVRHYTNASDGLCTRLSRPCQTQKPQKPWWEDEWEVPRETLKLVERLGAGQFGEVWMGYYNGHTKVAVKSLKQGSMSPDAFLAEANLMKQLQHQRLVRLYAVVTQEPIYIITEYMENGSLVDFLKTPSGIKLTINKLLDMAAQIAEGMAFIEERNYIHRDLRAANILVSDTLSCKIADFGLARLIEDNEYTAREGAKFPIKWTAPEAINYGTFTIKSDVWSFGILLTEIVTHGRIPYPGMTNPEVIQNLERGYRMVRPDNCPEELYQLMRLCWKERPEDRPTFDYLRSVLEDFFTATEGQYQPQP

[9] = target: Tyrosine-protein kinase Lck (Homo sapiens) (UniProt P06239); settings: at 1 µM
[10] = target: Leukocyte tyrosine kinase receptor (Homo sapiens) (UniProt P29376); settings: at 0.1 µM
Leukocyte tyrosine kinase receptor (Homo sapiens), sequence (P29376 whole entry): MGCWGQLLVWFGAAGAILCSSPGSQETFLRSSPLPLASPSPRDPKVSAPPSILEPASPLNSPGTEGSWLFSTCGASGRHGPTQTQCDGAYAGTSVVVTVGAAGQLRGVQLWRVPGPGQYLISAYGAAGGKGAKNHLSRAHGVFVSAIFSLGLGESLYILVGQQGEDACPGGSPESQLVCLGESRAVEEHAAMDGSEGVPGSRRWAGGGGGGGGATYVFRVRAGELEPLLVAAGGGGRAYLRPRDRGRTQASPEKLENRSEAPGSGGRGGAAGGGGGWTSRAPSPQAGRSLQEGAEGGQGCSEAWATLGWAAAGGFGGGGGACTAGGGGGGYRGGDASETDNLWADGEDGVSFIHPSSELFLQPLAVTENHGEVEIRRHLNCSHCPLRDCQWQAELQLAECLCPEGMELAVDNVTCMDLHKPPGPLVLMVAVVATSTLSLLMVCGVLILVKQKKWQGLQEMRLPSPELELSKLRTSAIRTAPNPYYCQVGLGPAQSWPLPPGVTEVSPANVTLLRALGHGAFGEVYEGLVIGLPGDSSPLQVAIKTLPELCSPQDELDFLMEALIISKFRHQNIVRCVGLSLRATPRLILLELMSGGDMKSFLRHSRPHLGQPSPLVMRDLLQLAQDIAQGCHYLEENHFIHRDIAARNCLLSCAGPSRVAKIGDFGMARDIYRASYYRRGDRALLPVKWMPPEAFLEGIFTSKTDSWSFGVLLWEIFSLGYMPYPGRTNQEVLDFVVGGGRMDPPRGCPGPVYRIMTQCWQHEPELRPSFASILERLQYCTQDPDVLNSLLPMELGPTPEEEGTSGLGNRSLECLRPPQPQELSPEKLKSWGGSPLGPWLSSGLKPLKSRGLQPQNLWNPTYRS

Mast/stem cell growth factor receptor Kit (Homo sapiens), sequence (P10721 whole entry): as the sequence (P10721 whole entry T670I) above, with I670T counted along it
Mast/stem cell growth factor receptor Kit (Homo sapiens), P10721 [D816V], sequence (P10721 whole entry D816V): as the sequence (P10721 whole entry T670I) above, with I670T, D816V counted along it

Row | SMILES | inhibition [1] [%] | inhibition [2] [%] | inhibition [3] [%] | inhibition [4] [%] | inhibition [5] [%] | inhibition [6] [%] | inhibition [7] [%] | inhibition [8] [%] | inhibition [9] [%] | inhibition [10] [%]
1 | c1ccc(-c2nc3n(c2-c2ccc4c(c2)OCO4)CCC3)nc1 | 1.73 | 2.63 | 0.34 | 2.34 | 2.64 | -1.47 | -1.27 | 0.66 | 3.01 | 0.09
2 | CC1=C(C(=O)Nc2cc(Cl)c3[nH]ncc3c2)C(c2ccc(C(F)(F)F)cc2)CC(=O)N1 (stereo not given) | 0.36 | 4.84 | 6.4 | 2.93 | 4.07 | -1.27 | -0.62 | 4.9 | 27.1 | 2.35
3 | CCn1c(-c2nonc2N)nc2c(C#CC(C)(C)O)ncc(OC3CCNCC3)c21 | 3.87 | 4.97 | 6.05 | 1.16 | -0.54 | -0.47 | 0.39 | 2.33 | 4.05 | 1.83
4 | CCn1c(-c2nonc2N)nc2cnc(Oc3cccc(NC(=O)c4ccc(N(C)C)cc4)c3)cc21 | 1.33 | 0.14 | -1.44 | 0.35 | -0.9 | -2.78 | 2.28 | -0.65 | 1.33 | 1.6
5 | Fc1cccc(COc2ccc(Nc3ncnc4sc(-c5ccco5)cc34)cc2Cl)c1 | 6.21 | 3.37 | 6.34 | 2.63 | 3.7 | -0.3 | 0.57 | 3.21 | 5.67 | 3.44
6 | Nc1nc(-c2ccc(F)cc2)c(-c2ccc3ncccc3n2)s1 | 9.66 | 1.91 | 5.04 | 4.73 | 5.34 | 2.59 | 2.66 | 9.43 | 16.7 | 3.99
7 | Cc1cccc2c1NC(=O)/C2=N\Nc1ccc(S(N)(=O)=O)cc1 | 34.3 | 1.59 | -1.26 | 6.87 | 7.06 | 2.17 | 6.53 | 1.96 | 2.95 | 2.01
8 | CCN1CCC(CC(=O)Nc2n[nH]c3nnc(-c4cccc(F)c4F)cc23)CC1 | 0.38 | 0.53 | 0.47 | 0.27 | 1.83 | 1.48 | -0.83 | 2.01 | 6.17 | 2.06
9 | CNC(=O)c1cccc(C#Cc2cncnc2Nc2ccc(OCc3cccc(F)c3)c(Cl)c2)c1 | 8.09 | 0.89 | 3.12 | 0.83 | 3.3 | 1.32 | 5.48 | 1.2 | 1.35 | 1.28
10 | NS(=O)(=O)c1ccc(Nc2ncc(-c3ccccc3)o2)cc1 | 88.6 | 0.49 | 2.25 | 14.9 | 58.7 | 9.24 | 52.5 | 1.77 | 6.21 | 4.12
11 | CN1CCC(n2cnc(-c3ccc(F)cc3)c2-c2ccnc(Nc3ccccc3)n2)CC1 | 6 | 1.84 | 2.39 | 3.38 | 1.42 | -1.35 | 4.06 | 4.17 | 20.5 | 2.75
12 | N#Cc1c(NC(=O)c2ccc(F)cc2)sc2c1CCCC2 | 5.86 | -0.47 | 2.78 | -0.92 | 1.72 | -0.83 | 0.9 | 0.7 | 0.45 | 1.24
13 | COc1cccc(-n2ncc3c(N/N=C/c4ccc(F)cc4)ncnc32)c1 | 17.1 | 7.16 | 7.84 | 5.29 | 5.91 | -0.37 | 5.46 | 13.5 | 45.5 | 4.1
14 | O=C(Nc1n[nH]c2cc(-c3ccc(F)cc3)ccc12)C1CC1 | 5.1 | 3.06 | 5.66 | 3.36 | 4.92 | -2.61 | 0.08 | 1.9 | 7.59 | 2.47
15 | Nc1ncc(-c2cccc(S(N)(=O)=O)c2)c2scc(-c3ccc(F)c(Cl)c3)c12 | 98.1 | -0.67 | 5.44 | 3.88 | 5.82 | 3.89 | 50.5 | 12.9 | 52.4 | 10.7
16 | CC(=O)NCc1cccc(C#Cc2cncnc2Nc2ccc(OCc3cccc(F)c3)c(Cl)c2)c1 | 0.4 | -2.07 | -2.37 | 1.52 | 1.39 | 1.82 | -0.41 | 0.34 | 1.6 | 1.56
17 | c1cc(-c2cnn3nc(N4CCOCC4)ccc23)nc(NC2CC2)n1 | 20.9 | 0.53 | 4.82 | 7.12 | 3.28 | 4.27 | 5 | 1.31 | 3.4 | 2.15

Row | SMILES | inhibition [1] [%] | inhibition [2] [%] | inhibition [3] [%] | inhibition [4] [%] | inhibition [5] [%] | inhibition [6] [%] | inhibition [7] [%] | inhibition [8] [%] | inhibition [9] [%] | inhibition [10] [%]
18 | CCNC(=O)O[C@H]1CN[C@H](C#Cc2cc3ncnc(Nc4ccc(OCc5cccc(F)c5)c(Cl)c4)c3s2)C1 | 2.58 | 2.43 | 3.63 | 2.76 | 0.45 | 0.45 | 5 | 3.42 | 3.76 | 3.21
19 | CNC(=O)c1cc(-c2ccc(F)cc2)cc(-c2ccc(S(=O)(=O)N3CCCC3)cc2)c1N | 3.53 | 3.32 | 1.27 | 3.02 | 1.68 | -2.57 | 1.97 | 2.58 | 2.91 | 2.81
20 | COC(=O)Nc1nc2ccc(S(=O)(=O)c3ccc(NC(=O)Nc4cc(C(F)(F)F)ccc4F)cc3)cc2[nH]1 | -0.26 | 3.87 | 5.14 | 1.09 | -0.17 | -0.14 | 0.67 | 2.26 | 3.94 | 1.63
21 | O=S(=O)(CCNCc1ccc(-c2ccc3ncnc(Nc4ccc(OCc5cccc(F)c5)c(Cl)c4)c3c2)o1)c1ccccc1 | 9.57 | 3.44 | 6.21 | 3.42 | 5.36 | 0.27 | -1.16 | 3.99 | 8.49 | 5.14
22 | COC(=O)Nc1nc2ccc(Oc3ccc(NC(=O)Nc4cccc(Cl)c4)cc3)cc2[nH]1 | 90.8 | -0.72 | -1.6 | 22.5 | 57.1 | 69.5 | 91.2 | 2.47 | 9.47 | 2.31
23 | FC(F)(F)c1cccc(-c2nn3ncccc3c2-c2ccnc(Nc3ccc4c(c3)OCCO4)n2)c1 | 24.6 | 1.11 | 1.8 | 0.93 | 3.06 | -1 | 5.35 | 9.37 | 45.8 | 2.06
24 | COc1ccc(-c2cc(-c3c[nH]nc3-c3ccccn3)ccn2)cc1 | 9.66 | 4.3 | 11.7 | 4.24 | 4.17 | -1.03 | 2.87 | 2.68 | 5.16 | 5.4
25 | CNC(=O)c1cncc(/C=C/c2ccccc2Cl)c1 | 10.7 | -0.76 | 3.85 | -1.89 | 3.4 | 2.25 | 8.8 | 4.51 | 5.49 | -0.19
26 | COc1cc2c(cc1Nc1nc(Nc3ccsc3C(N)=O)c3cc[nH]c3n1)N(C(=O)CN(C)C)CCC2(C)C | 67.6 | 3.34 | 7.2 | 5.12 | 16.2 | 5.02 | 17.8 | 0.99 | 4.76 | 95.3
27 | COc1ccc(CNC(=O)c2ccc(-c3cc(-c4nnc(C)o4)ccc3C)cc2)cc1 | 6.51 | -5.34 | 4.89 | 2.12 | 3.18 | 4.68 | 4.58 | 0.44 | 3.44 | 1.41
28 | Cc1cccc(Nc2ncc(-c3ccccc3)o2)c1 | 89 | 1.52 | -0.48 | 4.58 | 48 | 6.79 | 53 | 3.23 | 5.7 | 3.02
29 | COc1cc(N2CCN(C(C)C)CC2)ccc1Nc1nc(Nc2ccc(F)cc2C(N)=O)c2cc[nH]c2n1 | 4.94 | -1.16 | 2.56 | -2.37 | -1.31 | -1.89 | -1.36 | 2.34 | 4.79 | 93.5
30 | Fc1ccc(-c2nn3ncccc3c2-c2ccnc(Nc3ccc4c(c3)OCCO4)n2)cc1 | 91.9 | 3.55 | 4.13 | 5.56 | 27.3 | 16.3 | 64.5 | 44.7 | 85.1 | 3.99
31 | COc1cccc(-c2c[nH]c3c(N/N=C/c4ccncc4)ncnc23)c1 | 88 | 8.75 | 38.7 | 7.21 | 51.1 | 4.19 | 19.6 | 35.1 | 82 | 3.15
32 | CCn1c(-c2nonc2N)nc2ccccc21 | 4.28 | 1.78 | -1.08 | 2.82 | 0.55 | 1.72 | 1.6 | 0.68 | 3.03 | 5.66
33 | COc1ccc(-c2oc3ncnc(N)c3c2-c2ccc(NC(=O)Nc3cc(C(F)(F)F)ccc3F)cc2)cc1 | 96 | 2.85 | 5.19 | 11.8 | 88.3 | 25.5 | 78.6 | 21.1 | 83.9 | 4.21
34 | CCn1cc(-c2ccnc3[nH]ccc23)c(-c2cccc(NC(=O)Nc3ccc(OCc4ccccc4)cc3)c2)n1 | -0.41 | 1.35 | -0.05 | -1.41 | -1.25 | -1.87 | -1.14 | 2.58 | 21.8 | 1.35
